Screens deposited in PubChem BioAssay by The Scripps Research Institute Molecular Screening Center.
Most compounds without a hit are left out; they make up all but 1.7% or so of the library.
LYPLA2 counter – blocks human lysophospholipase 2, a PME1 counter-screen | AID 2177 | inhibition, % at 5.9 µM | 0.38% of 320,000 active | recombinant LYPLA2, FP-Rh probe fluorescence polarization;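 active = inhibition above the screen-wide mean plus 3 SD, limit set per campaign, cut at about 26% in these data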
GSTO1 counter – counter-screen for RBBP9 inhibitors: inhibitors of human GSTO1; recombinant GSTO1, activity-based probe fluorescence polarization; inhibition, % at 5.96 µM; 1.1% of 300,000 active;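 active = inhibition above the campaign mean inhibition plus 3 SD, cut at about 35% in these data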
Target sequence (P78417 whole entry, looked up): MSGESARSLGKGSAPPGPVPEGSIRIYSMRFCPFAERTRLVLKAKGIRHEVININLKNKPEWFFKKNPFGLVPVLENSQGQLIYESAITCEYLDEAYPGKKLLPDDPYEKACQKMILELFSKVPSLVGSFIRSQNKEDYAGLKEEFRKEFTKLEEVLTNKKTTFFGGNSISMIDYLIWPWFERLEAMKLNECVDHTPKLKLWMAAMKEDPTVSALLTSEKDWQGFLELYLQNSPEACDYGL
LYPLA1 counter – counter-screen for PME1 inhibitors: inhibitors of human LYPLA1; 0.16% of 320,000 active; inhibition, % at 5.9 µM; recombinant LYPLA1, FP-Rh probe fluorescence polarization; O75608;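 active = inhibition above the mean of all tested compounds plus 3 SD, set per campaign, cut at about 14% in these data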;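 also: inhibitors block serine hydrolase probe labeling of LYPLA1 so polarization falls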
Target sequence (O75608 whole entry, looked up): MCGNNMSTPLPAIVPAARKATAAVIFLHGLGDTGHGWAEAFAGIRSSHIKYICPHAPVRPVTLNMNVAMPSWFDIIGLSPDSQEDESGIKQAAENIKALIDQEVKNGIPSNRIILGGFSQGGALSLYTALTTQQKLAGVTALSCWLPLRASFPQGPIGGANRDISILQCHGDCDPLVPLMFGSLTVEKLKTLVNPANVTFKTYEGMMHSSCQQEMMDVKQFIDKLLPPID
Fam108B inh – blocks mouse Fam108B hydrolase in RBBP9 counter-screen; recombinant Fam108B, FP-Rh probe fluorescence polarization; inhibition, % at 9.51 µM; 0.33% of 300,000 active; AID 1947;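 active = inhibition above the screen mean inhibition plus 3 SD, computed separately per campaign, cut at about 18% in these data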;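 also: inhibitors lower polarization as less probe binds the enzyme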
PME-1 primary – PME-1 (human) inhibition. inhibition, % at 5.9 µM. Q9Y570. recombinant PME-1, FP-Rh probe fluorescence polarization. 0.53% of 320,000 active;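 active = inhibition above the campaign mean of all compounds plus 3 SD, cut at about 26% in these data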;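 also: competitive labeling of PME-1 active site by serine hydrolase directed probe; inhibitors block probe labeling so polarization falls and inhibition rises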
PAD4 FP inh – blocks human protein arginine deiminase 4. 0.41% of 330,000 active. inhibition, % at 6.36 µM. recombinant PAD4, RCA probe fluorescence polarization. Q9UM07;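 active = percent inhibition above a cutoff equal to the mean of all tested compounds plus 3 SD, cut at about 15% in these data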
LYPLA2 confirm – LYPLA2 (human) inhibition, confirmation counter-screen. AID 2232. shares compounds with LYPLA2 counter. 72% of 1,100 active. inhibition, % at 5.9 µM. recombinant LYPLA2, FP-Rh probe fluorescence polarization;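 active = mean inhibition across replicates above the hit cutoff set in the primary screen, cut at about 26% in these data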;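 also: blocked labeling of the enzyme by serine hydrolase FP-Rh probe lowers polarization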
LYPLA2 ABPP – inhibitors of human LYPLA2; shares compounds with LYPLA2 counter; rhLYPLA2 in mouse brain proteome, gel ABPP FP-Rh; inhibition, % at 20 µM; 30% of 150 active; AID 652029;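 active = inhibition of LYPLA2 enzyme probe labeling above about 50%, limit read from the data; inactive = inhibition below that limit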;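 also: loss of FP-Rh probe labeling of the LYPLA2 gel band measured as band density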
Hits are given with their value.

Screening COC(=O)CNC(=O)c1sc2ncn(CC(=O)Nc3ccc(C)c(Cl)c3)c(=O)c2c1C returned LYPLA2 counter 40, GSTO1 counter inactive, LYPLA1 counter inactive, Fam108B inh inactive, PME-1 primary inactive, PAD4 FP inh inactive and LYPLA2 confirm 46.
Cc1ccc(C(=O)N2CCN(c3ccc(NC(=O)c4cccnc4Cl)cc3)CC2)cc1 was read as LYPLA2 counter 49, GSTO1 counter inactive, LYPLA1 counter inactive, Fam108B inh inactive, PME-1 primary inactive, PAD4 FP inh inactive, LYPLA2 confirm 57 and LYPLA2 ABPP inactive.
Screening CCN(CC)C(=O)c1ccc(-c2nnc(Nc3ccc(C(=O)N(C)C)cc3)c3ccccc23)cc1 returned LYPLA2 counter inactive, GSTO1 counter inactive, LYPLA1 counter inactive, Fam108B inh inactive, PME-1 primary inactive and PAD4 FP inh inactive.
Screening c1ccc2c(c1)OCCOCCOCCOCCOCCOc1ccccc1OCCOCCOCCO2 returned LYPLA2 counter inactive, GSTO1 counter inactive, LYPLA1 counter inactive, Fam108B inh inactive, PME-1 primary inactive and PAD4 FP inh inactive.
`CCC(=O)NC(=S)Nc1ccc(N2CCN(C(=O)c3ccc(Cl)cc3)CC2)cc1` gave LYPLA2 counter 29, GSTO1 counter inactive, LYPLA1 counter inactive, Fam108B inh inactive, PME-1 primary inactive, PAD4 FP inh inactive and LYPLA2 confirm 36.
For COc1ccc(CCNc2oc(-c3ccc(OC)c(OC)c3)nc2P(=O)(OC)OC)cc1OC the results were LYPLA2 counter 28, GSTO1 counter inactive, LYPLA1 counter inactive, Fam108B inh inactive, PME-1 primary inactive, PAD4 FP inh inactive and LYPLA2 confirm inactive.
For COc1ccccc1NC(=O)CCn1c(=O)c2cccn2c2ccccc21 the results were LYPLA2 counter 26, GSTO1 counter inactive, LYPLA1 counter inactive, Fam108B inh inactive, PME-1 primary inactive, PAD4 FP inh inactive and LYPLA2 confirm inactive.
Screening O=C(Nc1ccc(N2CCN(C(=O)c3ccc(Cl)cc3)CC2)cc1)c1cccnc1 returned LYPLA2 counter 48, GSTO1 counter inactive, LYPLA1 counter inactive, Fam108B inh inactive, PME-1 primary inactive, PAD4 FP inh inactive and LYPLA2 confirm 41.
For O=C1CN(c2ccc(F)cc2)C(=S)N1c1ccccc1 the results were LYPLA2 counter inactive, GSTO1 counter inactive, LYPLA1 counter inactive, Fam108B inh inactive, PME-1 primary inactive and PAD4 FP inh inactive.
Screening CC/C(=N/O)c1cnnc(SC)n1 returned LYPLA2 counter inactive, GSTO1 counter inactive, LYPLA1 counter inactive, Fam108B inh inactive, PME-1 primary inactive and PAD4 FP inh inactive.
For Cc1cc(C(=O)NC(C)c2ccccc2)c2cc(F)ccc2n1 (centres undefined) the results were LYPLA2 counter 28, GSTO1 counter inactive, LYPLA1 counter inactive, Fam108B inh inactive, PME-1 primary inactive, PAD4 FP inh inactive and LYPLA2 confirm inactive.
Screening CCOC(=O)C(Cc1ccccc1)c1ccnc2ncnn12 (centres undefined) returned LYPLA2 counter 35, GSTO1 counter inactive, LYPLA1 counter inactive, Fam108B inh inactive, PME-1 primary inactive, PAD4 FP inh inactive and LYPLA2 confirm inactive.
For Cc1ccc2nc(/C(C#N)=C/c3cn[nH]c3-c3ccc(F)cc3)[nH]c2c1 the results were LYPLA2 counter inactive, GSTO1 counter inactive, LYPLA1 counter inactive, Fam108B inh inactive, PME-1 primary inactive and PAD4 FP inh inactive.
Screening COc1ccccc1-c1nc(C#N)c(N2CCc3ccccc3C2)o1 returned LYPLA2 counter inactive, GSTO1 counter inactive, LYPLA1 counter inactive, Fam108B inh inactive, PME-1 primary inactive and PAD4 FP inh inactive.
`CCN(CC)C(=O)[C@H]1C[C@H](CC(=O)NC/C=C(\C)CCC=C(C)C)C(=O)N2CCc3c([nH]c4cc(CCC(=O)N(C)C)ccc34)[C@]12C` gave PAD4 FP inh inactive.
COC(=O)c1ccc(NC(=O)C(=O)N2CCN(C(=S)Nc3cccc(C)c3C)CC2)cc1 was read as LYPLA2 counter 50, GSTO1 counter inactive, LYPLA1 counter inactive, Fam108B inh inactive, PME-1 primary inactive, PAD4 FP inh inactive and LYPLA2 confirm 42.
